Several values for one entry are separate records, joined by “and”; a condition that tells them apart may be missing. Equal values may be shown once. Records with an inconclusive call do not appear. Activity calls are given as the source filed them. Calls come from the whole dose curve; as a rule, active = well fitted curve in the direction sought with a large enough effect; inconclusive = small, poorly fitted or top-dose-only effect, or another doubt; inactive = no such curve, though single readings can be large; an effect the other way counts as inactive or inconclusive.
What was measured:
[1] = system: CRL-7250; experiment: Cytotoxic Profiling of Annotated Libraries Using Quantitative High-Throughput Screening (AID 1296008); details: Five cell lines viability, CellTiter-Glo ATP luminescence, 48-72 h; max response: hits give low values; note: nearly all actives have a fitted effect of over 60% in size
How it was run: (§1)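 Compounds were pin-transferred onto cells and incubated 48 or 72 hr at 37 degree Celsius, 95% humidity. CellTiter-Glo was added, plates sat 10 min at room temperature, then ATP-coupled luminescence was imaged as the viability read-out.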

[2] = system: HEK293; experiment: as above; details: Five cell lines viability, CellTiter-Glo ATP luminescence, 48-72 h; max response: hits give low values
How it was run: as §1

[3] = system: HaCat; experiment: as above; details: Five cell lines viability, CellTiter-Glo ATP luminescence, 48-72 h; max response: hits give low values
How it was run: as §1

[4] = system: KB-3-1; experiment: as above; details: Five cell lines viability, CellTiter-Glo ATP luminescence, 48-72 h; max response: hits give low values
How it was run: as §1

[5] = system: NIH3T3; experiment: as above; details: Five cell lines viability, CellTiter-Glo ATP luminescence, 48-72 h; max response: hits give low values
How it was run: as §1

[6] = system: MCC-13; experiment: qHTS assay to identify novel small-molecules to repurpose for Merkel cell carcinoma treatment (AID 1296009); details: MCC and control cell lines, CellTiter-Glo viability, 72 h; series mostly up to 46 µM; note: nearly all actives have a fitted effect of over 60% in size
How it was run: (§2)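 Luminescence from CellTiter-Glo, read 10 min after addition at room temperature, reported viability following a 72 hr, 37 degree celsius treatment with NPC or MIPE compounds in titration; values normalized to plate controls.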

[7] = system: MCC-26; experiment: as above; details: MCC and control cell lines, CellTiter-Glo viability, 72 h; series mostly up to 46 µM
How it was run: as §2

[8] = system: MKL-1; experiment: as above; details: MCC and control cell lines, CellTiter-Glo viability, 72 h; series mostly up to 46 µM
How it was run: as §2

[9] = system: MKL-2; experiment: as above; details: MCC and control cell lines, CellTiter-Glo viability, 72 h; series mostly up to 46 µM
How it was run: as §2

[10] = system: UISO; experiment: as above; details: MCC and control cell lines, CellTiter-Glo viability, 72 h; series mostly up to 46 µM
How it was run: as §2

[11] = system: WaGa; experiment: as above; details: MCC and control cell lines, CellTiter-Glo viability, 72 h; series mostly up to 46 µM
How it was run: as §2

[12] = system: C33A; experiment: Primary qHTS to identify gynecologic anti-cancer compounds using libraries of approved drugs and bioactive compounds (AID 1345084); details: Gynecologic cancer cell panel viability, ATPlite luminescence, 48 h; series mostly up to 57.5 µM; note: nearly all actives have a fitted effect of over 55% in size
How it was run: (§3)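 Cells, 1,000 per well, plated 16 h, then exposed 48 h at 37 C to compounds. Viability by ATPlite luminescence after 15 min at room temperature.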

[13] = system: CASKI; experiment: as above; details: Gynecologic cancer cell panel viability, ATPlite luminescence, 48 h; series mostly up to 57.5 µM
How it was run: as §3

[14] = system: Es-2; experiment: as above; details: Gynecologic cancer cell panel viability, ATPlite luminescence, 48 h; series mostly up to 57.5 µM
How it was run: as §3

[15] = system: HeLa; experiment: as above; details: Gynecologic cancer cell panel viability, ATPlite luminescence, 48 h; series mostly up to 57.5 µM
How it was run: as §3

[16] = system: NIH3T3; experiment: qHTS assay to identify novel small-molecules to repurpose for Merkel cell carcinoma treatment (AID 1296009); details: MCC and control cell lines, CellTiter-Glo viability, 72 h; at 44.8 µM (top of the series) unless noted; note: nearly all actives have a fitted effect of over 60% in size
How it was run: as §2

[17] = system: CAOV3; experiment: Primary qHTS to identify gynecologic anti-cancer compounds using libraries of approved drugs and bioactive compounds (AID 1345084); details: Gynecologic cancer cell panel viability, ATPlite luminescence, 48 h; series mostly up to 57.5 µM; note: nearly all actives have a fitted effect of over 55% in size
How it was run: as §3

[18] = system: HEK293T; experiment: qHTS assay to identify novel small-molecules to repurpose for Merkel cell carcinoma treatment (AID 1296009); details: MCC and control cell lines, CellTiter-Glo viability, 72 h; at 44.8 µM (top of the series); note: nearly all actives have a fitted effect of over 60% in size
How it was run: as §2
% is set by controls: 0 for no effect and ±100 for the full control effect.

c1ccc2nc(N3CCNCC3)ccc2c1
inactive: max response [1] -2.05% | max response [2] -18% | max response [3] -23.1% | max response [4] -16.3% | max response [5] 0.319% | Potency [6] | Potency [7] | Potency [8] | Potency [9] | Potency [10] | Potency [11] | Potency [12] | Potency [13] | Potency [14] | Potency [15]

COCC(=O)N(c1c(C)cccc1C)C(C)C(=O)OC (stereo not given)
inactive: max response [1] 1.66% | max response [2] -19.3% | max response [3] 3.69% | max response [4] -13.6% | outcome [5] | Potency [6] | Potency [7] | Potency [8] | Potency [9] | outcome [16] | Potency [10] | Potency [11] | Potency [12] | Potency [17] | Potency [13] | Potency [14] | Potency [15]

CCC1(c2cccc(O)c2)CCCCN(C)C1 (stereo not given)
inactive: max response [1] -9.91% | max response [2] -2.39% | max response [3] -5.66% | max response [4] 24.1% | max response [5] 2.43% | Potency [6] | Potency [7] | Potency [8] | Potency [9] | Potency [10] | Potency [11] | Potency [12] | Potency [17] | Potency [13] | Potency [14] | Potency [15]

COc1ccc2[nH]cc(CCN(C(C)C)C(C)C)c2c1
inactive: max response [1] -1.26% | max response [2] -7.74% | max response [3] 1.43% | max response [4] -17% | max response [5] 1.94% | Potency [6] | Potency [7] | Potency [8] | Potency [10] | Potency [11] | Potency [12] | Potency [17] | Potency [13] | Potency [14] | Potency [15]

Oc1c(Br)cc(Br)cc1Br
inactive: max response [1] -10.6% | max response [2] 2.8% | max response [3] -13% | max response [4] -5.6% | max response [5] -1.39% | Potency [6] | Potency [7] | Potency [8] | Potency [9] | Potency [10] | Potency [11] | Potency [12] | Potency [17] | Potency [13] | Potency [14] | Potency [15]

COc1ccc(C(=O)N2CCCC2=O)cc1
inactive: max response [1] -4.75% and 1.19% | outcome [2] | max response [3] -10.2% and -4.53% | max response [4] -8.06% | max response [5] -15.7% and -0.26% | outcome [18] | Potency [6] | Potency [7] | Potency [8] | Potency [9] | Potency [10] | Potency [11] | Potency [12] | Potency [13] | Potency [14] | Potency [15]

COc1cc(CC(C)N)cc2c1OCO2 (stereo not given)
inactive: max response [1] -5.81% | max response [2] -16.7% | max response [3] 1.78% | max response [4] -6.39% | max response [5] -6.97% | Potency [6] | Potency [7] | Potency [8] | Potency [9] | Potency [10] | Potency [11] | Potency [12] | Potency [13] | Potency [14] | Potency [15]

Source: PubChem BioAssay (NCATS)
